HIF activator: HIF pathway transcriptional activation. U2OS HRE-luciferase reporter, luminescence; normalized: DMSO 0%, desferrioxamine 100%. activation, % at 7.5 µM (by protocol). actives 0.32% (n = 300,000). AID 1910;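 active = mean activation of at least 10% of the iron chelator positive control signal, with at least half of replicates also reaching 10%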
NPR1 activator: GC-A (human) enzyme activation | P16066 | HEK293 GC-A cells, cGMP TR-FRET, EC30 ANP; 0% at EC30 ANP, 100% saturating ANP | activation, % at 10 µM | actives 0.14% (n = 370,000); in the data active = activation above about 40%
KLK7 zymogen act: proKLK7 (human) activation, primary screen. P49862. purified proKLK7, EDANS-DABCYL substrate fluorescence; 100% is mature enzyme control, 0% vehicle. activation, % at 7 µM. actives 0.9% (n = 370,000);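 active = activation above the mean of all tested compounds plus 3 SD, computed per campaign excluding outliers beyond control limits, cut at about 13% in these data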
Target sequence (P49862 whole entry, looked up): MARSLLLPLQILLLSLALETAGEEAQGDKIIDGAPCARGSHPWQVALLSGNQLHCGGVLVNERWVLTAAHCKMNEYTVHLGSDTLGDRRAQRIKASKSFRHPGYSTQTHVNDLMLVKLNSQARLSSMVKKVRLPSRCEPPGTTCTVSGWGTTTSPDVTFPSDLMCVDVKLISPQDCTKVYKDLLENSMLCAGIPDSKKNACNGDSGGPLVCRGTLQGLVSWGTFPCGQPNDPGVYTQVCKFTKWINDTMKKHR
NPR2 activator: GC-B (human) receptor activation. HEK293-GC-B cells, CNP EC30, cGMP TR-FRET; 0% at EC30 CNP, 100% saturating CNP. actives 0.11% (n = 370,000). activation, % at 10 µM. P20594;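 active = activation at 10 µM reaching about 35% in either raw or pattern-adjusted values, limit read from the data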
KLK7 act conf: proKLK7 activation, confirmation. shares compounds with KLK7 zymogen act. purified proKLK7, EDANS-DABCYL substrate fluorescence; scaled: vehicle 0, mature enzyme 100. activation, % at 7 µM. actives 68% (n = 3,200). AID 686949;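 active = activation, as change over the incubation, above the mean of all tested compounds plus 3 SD, cut at about 13% in these data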
EDANS interfere: counter-screen for kallikrein-7 activators: EDANS-DABCYL optical interference. shares compounds with KLK7 zymogen act. actives 80% (n = 3,200). EDANS-DABCYL substrate fluorescence interference, no enzyme, 4 h; solvent 0%, active enzyme control 100%. activation, % at 7 µM;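 active = activation above the all-compound mean plus 3 SD, ignoring values outside control-based bounds, cut at about 4.8% in these data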;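 also: value is the 4 h activation minus the activation read at time zero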
An asterisk follows results filed as active; / = no result shown. Sampled rows, rich in hits. Any-hit rate of the full collection: about 1.3%.

SMILES | HIF activator | NPR1 activator | KLK7 zymogen act | NPR2 activator | KLK7 act conf | EDANS interfere
CC(=O)c1cc(-c2ccc(Oc3ccccc3)cc2)c(=O)n2c1CCC2 | / | 4.8 | 0.2 | -11.7 | / | /
COc1ccccc1CCC(=O)Nc1ccc2c(c1)c(=O)n(C)n2C | / | -3.3 | 26.7* | 0.5 | 16.0* | 17.1*
COC(=O)[C@]12C[C@H](CC(=O)N3CCCC3)C(=O)N(Cc3ccc(Cl)cc3Cl)C1=C[C@H](C1CCCC1)O[C@@H]2C | / | -17.1 | 0.3 | -8.4 | / | /
O=C(Nc1cccc(F)c1)O[C@@H]1CC[C@@]23CCCN2C(=O)CCC[C@H]3C1 | / | -0.3 | / | -0.1 | / | /
c1csc(-c2nnsc2-c2nc3ccccc3[nH]2)c1 | 1.2 | -6.5 | -0.9 | -2.8 | / | /
CC(C)=CCC/C(C)=C/C[C@]12C[C@H](C(=O)O)N(C(=O)OC(C)(C)C)[C@@H]1N(C(=O)OC(C)(C)C)c1ccccc12 | / | -4.2 | / | -5.2 | / | /
COc1ccc(/C=C(/CC(=O)Nc2ccccc2)c2nc3ccccc3s2)cc1 | 0.0 | -0.9 | 0.4 | -4.5 | / | /
O=C(CN1CCN(c2nc(-c3ccccc3)cs2)CC1)Nc1ccc(Cl)c(Cl)c1 | / | 2.4 | 0.1 | -2.0 | / | /
CCS(=O)(=O)c1ncc(Cl)c(C(=O)Nc2ccccc2OC)n1 | -9.8 | 36.4 | 0.0 | -2.3 | / | /
COCCn1c(=O)[nH]c(=O)c2c(C(F)(F)F)cc(-c3cccs3)nc21 | 0.4 | 4.3 | 30.6* | -0.9 | -12.6 | -34.5
Cc1ccc(OCc2nnc(SCC(=O)Nc3cccc4ccccc34)n2Cc2ccco2)cc1 | / | -3.4 | 0.0 | 2.3 | / | /
O=C(NCc1ccccc1)c1cc2ccc(O)cc2oc1=O | 0.6 | -1.3 | 58.0* | -4.9 | 68.8* | 71.2*
O=C(Nc1cccc(C(F)(F)F)c1)OC1CCC12CCC(c1ccccc1)CC2 (stereo not given) | / | 4.4 | 0.5 | 1.9 | / | /
CC1Nc2ccccc2C(=O)N1NS(=O)(=O)c1ccccc1 (stereo not given) | -0.2 | 0.3 | 21.4* | 0.3 | 4.4 | 4.5*
COc1ccc2[nH]c3c(Cl)ncnc3c2c1 | 2.7 | -28.0 | 0.5 | -9.3 | / | /
O=c1c2ccccc2n(Cc2ccco2)n1[C@@H](Cc1ccccc1)Cn1cc(C2CCCC2)nn1 | / | -22.2 | -1.5 | -11.8 | / | /
Cc1oc2c(CN3CCCCC3)c(O)ccc2c(=O)c1-c1ccc(Cl)cc1 | 0.0 | -0.5 | 38.3* | 1.1 | 28.1* | 34.0*
CC(=O)c1ccc(-c2ccc(C(=O)NC3CC(C)(C)NC(C)(C)C3)o2)cc1 | -0.8 | 1.1 | 33.6* | 1.8 | 17.8* | 24.4*
Cc1cc2nc(-c3ccc[nH]c3=O)n(Cc3ccc(F)cc3)c2cc1C | -1.9 | -5.6 | 22.3* | -9.8 | -0.8 | 0.5
CC(=O)Oc1ccc(-c2cc3c(OC(C)=O)cc(OC(C)=O)cc3oc2=O)cc1 | -0.2 | 9.2 | 79.7* | 0.3 | 63.1* | 72.3*
CCc1c(C)c2cc(Cl)c(O)c(CN(CC)CC)c2oc1=O | -0.2 | 2.3 | 53.0* | 0.7 | 73.3* | 83.2*
COCCCNC(=O)c1c(N)n(-c2cccc(S(N)(=O)=O)c2)c2nc3ccccc3nc12 | -0.4 | 15.1 | 19.7* | 8.0 | -20.3 | -66.2
O=C(C[C@H]1C[C@H](C(=O)N2CCOCC2)[C@@]2(CCC3CCCC3)c3[nH]c4cc(-c5ccco5)ccc4c3CCN2C1=O)NCCN1CCOCC1 | / | 0.6 | 91.0* | -2.9 | 90.2* | 100.7*
Fc1cccc(F)c1/C=N/NC(=S)Nc1cccnc1 | 0.3 | -2.6 | -0.4 | -3.6 | / | /
CC(C)[C@H](NC(=O)OCc1ccccc1)C(=O)OCc1cc(=O)oc2cc(O)ccc12 | -0.1 | -4.6 | 28.1* | -3.8 | 62.2* | 60.5*
COc1ccc(Cl)cc1S(=O)(=O)N1CCN(C(=O)CSc2nc3ccccc3nc2N2CCCC2)CC1 | / | -3.2 | -3.2 | -6.3 | / | /
c1cncc(-c2ccc3ncnc(NCc4ccc5c(c4)OCO5)c3c2)c1 | / | 4.7 | -0.7 | 12.0 | / | /
CC1CCC2(CC1)CCC2NCc1ccc(Cl)cc1 (stereo not given) | / | -6.1 | / | -1.4 | / | /
COc1ccc(C2Nc3ccccc3C(=O)N2Cc2ccco2)cc1COc1c(C)cc(NC(C)=O)cc1C (stereo not given) | / | -19.6 | / | -27.6 | / | /
